Out of some 5,500 compounds screened, about 2,000 (36%) were called active. Not shown: some 18% with an inconclusive outcome. This is one part of the list. Values without a mark were called inactive. Cut-off read from the data, not from the text of the source: active = normalized growth mostly below about 0.91 (no sharp cut-off); inconclusive = no clear call, values can overlap the other calls; inactive = mostly above about 0.92.
Experiment: chemical genetic growth profiling, strain panel (AID 1159580);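 note: tested at 20 µM; growth read once vehicle control cultures reached saturation at 30 °C; 1 = growth at the plate median or of vehicle wells; lower values mean less growth of the strain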
Conditions: growth OD

CCCCCCCCCCCC1=C(O)C(=O)C=C(O)C1=O
normalized growth (S. cerevisiae deletion strains, locus YJL168C, strain set2, stronger effect = lower value): 0.975
normalized growth (S. cerevisiae deletion strains, locus YJL187C, strain SWE1 (second series), stronger effect = lower value): 0.981
normalized growth (S. cerevisiae deletion strains, locus YJR043C, strain POL32, stronger effect = lower value): 0.584 (active)
normalized growth (S. cerevisiae deletion strains, locus YKL068W, stronger effect = lower value): 0.936 (active)
normalized growth (S. cerevisiae deletion strains, locus YKL085W, strain MDH1 (second series), stronger effect = lower value): 0.513 (active)
normalized growth (S. cerevisiae deletion strains, locus YKL085W, strain MDH1, stronger effect = lower value): 0.513 (active)
normalized growth (S. cerevisiae deletion strains, locus YKL160W, strain elf1, stronger effect = lower value): 0.805 (active)
normalized growth (S. cerevisiae deletion strains, locus YKR001C, strain vps1, stronger effect = lower value): 0.776 (active)
normalized growth (S. cerevisiae deletion strains, locus YKR026C, strain gcn3, stronger effect = lower value): 0.82 (active)
normalized growth (S. cerevisiae deletion strains, locus YKR091W, strain srl3, stronger effect = lower value): 0.911 (active)
normalized growth (S. cerevisiae deletion strains, locus YLL001W, strain dnm1, stronger effect = lower value): 0.502 (active)
normalized growth (S. cerevisiae deletion strains, locus YLL026W, stronger effect = lower value): 0.972
normalized growth (S. cerevisiae deletion strains, locus YLL041C, strain sdh2, stronger effect = lower value): 0.933
normalized growth (S. cerevisiae deletion strains, locus YLR027C, strain aat2, stronger effect = lower value): 0.839 (active)
normalized growth (S. cerevisiae deletion strains, locus YLR039C, strain RIC1, stronger effect = lower value): 0.296 (active)
normalized growth (S. cerevisiae deletion strains, locus YLR058C, strain SHM2, stronger effect = lower value): 1
normalized growth (S. cerevisiae deletion strains, locus YLR102C, strain apc9, stronger effect = lower value): 0.974
normalized growth (S. cerevisiae deletion strains, locus YLR221C, strain rsa3, stronger effect = lower value): 0.801 (active)
normalized growth (S. cerevisiae deletion strains, locus YLR258W, strain gsy2, stronger effect = lower value): 0.911 (active)
normalized growth (S. cerevisiae deletion strains, locus YLR262C, strain YPT6 (second series), stronger effect = lower value): 0.477 (active)
normalized growth (S. cerevisiae deletion strains, locus YLR262C, strain YPT6, stronger effect = lower value): 0.414 (active)
normalized growth (S. cerevisiae deletion strains, locus YLR268W, strain sec22, stronger effect = lower value): 0.756 (active)
normalized growth (S. cerevisiae deletion strains, locus YLR320W, strain mms22, stronger effect = lower value): 0.83 (active)
normalized growth (S. cerevisiae deletion strains, locus YLR330W, strain CHS5, stronger effect = lower value): 0.842 (active)
normalized growth (S. cerevisiae deletion strains, locus YLR342W, strain FKS1 (second series), stronger effect = lower value): 0.886
normalized growth (S. cerevisiae deletion strains, locus YLR342W, strain FKS1, stronger effect = lower value): 0.72 (active)
normalized growth (S. cerevisiae deletion strains, locus YLR357W, strain rsc2, stronger effect = lower value): 0.441 (active)
normalized growth (S. cerevisiae deletion strains, locus YLR370C, strain arc18, stronger effect = lower value): 0.242 (active)
normalized growth (S. cerevisiae deletion strains, locus YLR371W, strain rom2, stronger effect = lower value): 0.945
normalized growth (S. cerevisiae deletion strains, locus YLR384C, strain iki3, stronger effect = lower value): 0.989
normalized growth (S. cerevisiae deletion strains, locus YLR418C, strain cdc73, stronger effect = lower value): 0.819 (active)
normalized growth (S. cerevisiae deletion strains, locus YML016C, strain PPZ1, stronger effect = lower value): 0.991
normalized growth (S. cerevisiae deletion strains, locus YML032C, strain rad52, stronger effect = lower value): 0.882 (active)
normalized growth (S. cerevisiae deletion strains, locus YML120C, strain ndi1, stronger effect = lower value): 0.952
normalized growth (S. cerevisiae deletion strains, locus YML124C, strain tub3, stronger effect = lower value): 0.975
normalized growth (S. cerevisiae deletion strains, locus YMR058W, strain fet3, stronger effect = lower value): 0.0857 (active)
normalized growth (S. cerevisiae deletion strains, locus YMR078C, strain ctf18, stronger effect = lower value): 0.96
normalized growth (S. cerevisiae deletion strains, locus YMR125W, strain sto1, stronger effect = lower value): 0.832 (active)
normalized growth (S. cerevisiae deletion strains, locus YMR129W, stronger effect = lower value): 0.883 (active)
normalized growth (S. cerevisiae deletion strains, locus YMR205C, strain PFK2, stronger effect = lower value): 0.901
normalized growth (S. cerevisiae deletion strains, locus YMR223W, strain ubp8, stronger effect = lower value): 0.87 (active)
normalized growth (S. cerevisiae deletion strains, locus YMR231W, strain pep5, stronger effect = lower value): 0.69 (active)
normalized growth (S. cerevisiae deletion strains, locus YMR263W, strain SAP30, stronger effect = lower value): 0.766 (active)
normalized growth (S. cerevisiae deletion strains, locus YMR307W, strain GAS1, stronger effect = lower value): 0.378 (active)
normalized growth (S. cerevisiae deletion strains, locus YNL067W, strain RPL9B, stronger effect = lower value): 0.823 (active)
normalized growth (S. cerevisiae deletion strains, locus YNL071W, strain lat1, stronger effect = lower value): 0.912 (active)
normalized growth (S. cerevisiae deletion strains, locus YNL128W, strain TEP1, stronger effect = lower value): 0.683 (active)
normalized growth (S. cerevisiae deletion strains, locus YNL209W, strain ssb2, stronger effect = lower value): 0.61 (active)
normalized growth (S. cerevisiae deletion strains, locus YNL233W, strain BNI4, stronger effect = lower value): 0.857 (active)
normalized growth (S. cerevisiae deletion strains, locus YNL248C, strain rpa49, stronger effect = lower value): 0.757 (active)
normalized growth (S. cerevisiae deletion strains, locus YNL250W, strain rad50, stronger effect = lower value): 0.738 (active)
normalized growth (S. cerevisiae deletion strains, locus YNL271C, strain bni1, stronger effect = lower value): 0.636 (active)
normalized growth (S. cerevisiae deletion strains, locus YNL298W, strain CLA4, stronger effect = lower value): 0.66 (active)
normalized growth (S. cerevisiae deletion strains, locus YNL307C, strain MCK1, stronger effect = lower value): 0.857 (active)
normalized growth (S. cerevisiae deletion strains, locus YNL322C, strain KRE1 (second series), stronger effect = lower value): 0.922
normalized growth (S. cerevisiae deletion strains, locus YNR049C, strain mso1, stronger effect = lower value): 0.638 (active)
normalized growth (S. cerevisiae deletion strains, locus YNR052C, strain pop2, stronger effect = lower value): 0.866 (active)
normalized growth (S. cerevisiae deletion strains, locus YOL012C, strain htz1): 0.529
normalized growth (S. cerevisiae deletion strains, locus YOL147C, strain pex11, stronger effect = lower value): 0.871 (active)
normalized growth (S. cerevisiae deletion strains, locus YOR001W, strain rrp6, stronger effect = lower value): 0.86 (active)
normalized growth (S. cerevisiae deletion strains, locus YOR061W, strain CKA2, stronger effect = lower value): 0.986
normalized growth (S. cerevisiae deletion strains, locus YOR069W, strain VPS5, stronger effect = lower value): 0.983
normalized growth (S. cerevisiae deletion strains, locus YOR070C, strain gyp1, stronger effect = lower value): 0.97
normalized growth (S. cerevisiae deletion strains, locus YOR080W, strain dia2, stronger effect = lower value): 0.946
normalized growth (S. cerevisiae deletion strains, locus YOR083W, strain WHI5, stronger effect = lower value): 0.807 (active)
normalized growth (S. cerevisiae deletion strains, locus YOR106W, strain vam3, stronger effect = lower value): 0.637 (active)
normalized growth (S. cerevisiae deletion strains, locus YOR136W, strain idh2, stronger effect = lower value): 0.919 (active)
normalized growth (S. cerevisiae deletion strains, locus YOR144C, strain elg1, stronger effect = lower value): 0.877 (active)
normalized growth (S. cerevisiae deletion strains, locus YOR184W, strain ser1, stronger effect = lower value): 0.875
normalized growth (S. cerevisiae deletion strains, locus YOR265W, strain rbl2, stronger effect = lower value): 0.867 (active)
normalized growth (S. cerevisiae deletion strains, locus YOR270C, strain vph1, stronger effect = lower value): 0.298 (active)
normalized growth (S. cerevisiae deletion strains, locus YOR290C, strain snf2, stronger effect = lower value): 0.471 (active)
normalized growth (S. cerevisiae deletion strains, locus YOR316C, strain cot1, stronger effect = lower value): 0.999
normalized growth (S. cerevisiae deletion strains, locus YPL051W, strain arl3, stronger effect = lower value): 0.768 (active)
normalized growth (S. cerevisiae deletion strains, locus YPL055C, strain LGE1, stronger effect = lower value): 0.483 (active)
normalized growth (S. cerevisiae deletion strains, locus YPL078C, strain atp4, stronger effect = lower value): 0.647 (active)
normalized growth (S. cerevisiae deletion strains, locus YPL106C, strain sse1, stronger effect = lower value): 0.794 (active)
normalized growth (S. cerevisiae deletion strains, locus YPL240C, strain hsp82, stronger effect = lower value): 0.907 (active)
normalized growth (S. cerevisiae deletion strains, locus YPL241C, strain CIN2, stronger effect = lower value): 0.851 (active)
normalized growth (S. cerevisiae deletion strains, locus YPR119W, strain clb2, stronger effect = lower value): 0.986
normalized growth (S. cerevisiae deletion strains, locus YPR141C, strain kar3, stronger effect = lower value): 0.735 (active)
normalized growth (S. cerevisiae deletion strains, locus YPR163C, strain tif3, stronger effect = lower value): 0.977
normalized growth (S. cerevisiae deletion strains, locus YPR167C, strain met16, stronger effect = lower value): 0.846 (active)
normalized growth (S. cerevisiae deletion strains, strain wtn01, stronger effect = lower value): 0.871 (active)
normalized growth (S. cerevisiae strains, strain wild type, stronger effect = lower value): 0.693 (active)
